Laboratory results: PubChem BioAssay AID463229 (Broad Institute, 2010)
Among all 2,300 compounds or so, about 2,100 (91%) were called active. So high a share suggests a set chosen from earlier hits. Not all results are given here. Results with a measured potency or affinity are listed apart. Unmarked numbers belong to inactive results.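 Rule for the calls: active = compounds raising the signal whose fitted half-maximal concentration is at or below their top tested dose (cut at about 25 µM in these data); inconclusive = flat fit at 30 to 70% activity, or a poor fit; inactive = the rest.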

Experiment: cytokine-free beta-cell viability effect – INS-1E rat cells, ATP luminescence, cherry pick, counter-screen for beta-cell apoptosis protection project, dose response (AID 463229);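 note: 0% = median of neutral control wells and 100% = median of positive control wells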
Settings: INS-1E rat beta cells, no cytokines, CellTiter-Glo ATP, 48 h; series mostly up to 26 µM; activity change (ATP luminescence): at the top concentration

SMILES	activity change (ATP luminescence)
N#Cc1ccc(-c2csc(NNC(=O)c3ccccc3)n2)cc1	2.98%
CCn1c(=O)c(C(=O)Nc2ccccn2)c(O)c2ccccc21	-29.2%
COc1ccc(CN2CCN(CCSc3ccc(C)cc3)CC2)c(OC)c1OC	5.52%
CCOC(=O)C1(Cc2cccc(Cl)c2)CCCN(C(=O)c2ccc(COC)s2)C1 (stereo not drawn)	-0.609%
CN(C)CCCNc1cc(C(C)(C)C)nc2c(-c3ccccc3)cnn12	72.4%
Cc1ccc2c(c1)Sc1c(ccc3ccccc13)N2	-31%
COc1ccc(C(=O)c2c(C)c3ccccc3n2CC(O)CNC(C)C)cc1 (stereo not drawn)	-0.686%
COc1ccc(S(=O)(=O)Nc2ccc(O)c3ccccc23)cc1	148%
CN(Cc1ccccc1)C(=O)c1nc2ccccn2c1CN1CCCC1c1nccs1 (stereo not drawn)	0.597%
CCn1c(=O)c([N+](=O)[O-])c(N2CCN(Cc3ccc4c(c3)OCO4)CC2)c2ccccc21	-14.7%
COc1ccc(N2CC(C(=O)N3CCN(c4ccccc4F)CC3)CC2=O)cc1 (stereo not drawn)	-80.3%
O=C(C(Sc1ccccc1)c1ccccc1)N1CCN(c2ccccc2F)CC1 (stereo not drawn)	-5.26%
Cc1occc1C(=O)N1CCCC(N2CCN(c3cccc(C(F)(F)F)c3)CC2)C1 (stereo not drawn)	-1.48%
CC#CC[N+](C)(C)CCCCCCCC	18.9%
OCCN1CCN(C2Cc3cc(Cl)ccc3Sc3ccc(Cl)cc32)CC1 (stereo not drawn) (tested in a mixture with another compound)	-11% [at 12 µM]
O=[N+]([O-])c1cccc(/C=N/n2cnnc2)c1	2.06%
CC(C)NC(=S)NC(c1ccccc1)(c1ccccc1)c1ccccc1	78.9%
CC1CCN(C(=O)CCNS(=O)(=O)c2ccc(Br)cc2)CC1	-19%
COc1ccc(Br)cc1CN(C)CC(=O)NCc1ccc(F)cc1	-0.267%
Cc1nn(-c2ccccc2)c(C)c1NC(=O)COc1ccc(Br)cc1Cl	-4.05%
CCSC1=NCCN1C(=O)C(C)(C)Oc1ccc(Cl)cc1	-6.11%
Cc1cccc(C)c1NC(=O)CNC(=O)c1c(C)nn(C)c1Cl	-25.8%
Cc1cccc(NC(=S)Nc2ccc3cn[nH]c3c2)c1	0.629%

SMILES	activity change (ATP luminescence)
Cc1ccc(O)c(/C=N/NC(=O)c2[nH]ncc2Br)c1	-11.4%
NC(=S)N/N=C/c1c(O)ccc2ccccc12	4.57%
COc1ccc(N(C)S(=O)(=O)c2cccc(C(=O)Nc3nc(C)c(C(C)=O)s3)c2)cc1	-3.12%
O=C(c1ccco1)c1coc2c1cc(O)c1ccccc12	-3.38%
Cc1ccc2c(C)nc(Nc3nc(CSc4nc5ccccc5[nH]4)cc(=O)[nH]3)nc2c1	56.1%
Cc1ccc(C(=O)N/C(=C\c2ccc(-c3ccccc3[N+](=O)[O-])o2)C(=O)NCCCN2CCOCC2)cc1	-20.3%
C=CCN1C(=O)N/C(=C/c2ccc(N3CCOCC3)o2)C1=O	-9.61%
C[C@H](CO)N1C[C@H](C)[C@@H](CN(C)C(=O)NC2CCCCC2)Oc2c(NC(=O)Nc3ccc(C(F)(F)F)cc3)cccc2C1=O	19.7%
COc1ccc(S(=O)(=O)N2CCNCC2)cc1OC	-51.7%
CCOC(=O)C(NCCc1ccc(F)cc1)(NC(=O)CC)C(F)(F)F (stereo not drawn)	0.876%
Cc1cc(C)cc(OCCCn2ccnc2)c1	-28.9%
O=c1[nH]c(NCCCO)nc2c1C1(CCCC1)Cc1ccccc1-2	3.07%
Nc1ccc(Nc2ccc([N+](=O)[O-])cc2[N+](=O)[O-])cc1	-11.2%
COc1ccccc1NCC(=O)N/N=C/c1c(O)ccc2ccccc12	26.3%
C/C(N)=C(/C#N)C(=O)COC(=O)c1cc(-c2ccc(C)cc2)nc2ccccc12	10.7%
COc1ccc(C2=Nn3c(nnc3-c3ccccc3Cl)SC2)cc1OC1CCCC1	-27.6%
CCn1c(SCC(=O)Nc2ccc(OC)cc2)nc2nc3c(cc2c1=O)CCCC3	-5.03%
Cc1cccnc1CCNCc1c(C(=O)N2C[C@@H](C)O[C@@H](C)C2)nc2ccc(Cl)cn12	-51.5%
Cc1ccccc1Oc1nc(-c2ccccn2)nc2ccccc12	-11.1%
COc1cc2c(cc1OC)C(NC(=O)C(F)(F)F)CNC2=O (stereo not drawn)	6%
Cc1cccc(C2(c3cccc(C)c3)OC(=O)c3ccccc32)c1	70.2%
O=C(CN1C(=O)c2ccccc2S1(=O)=O)c1ccc(F)cc1	-12.8%
CCCCn1cnc2c(c(-c3ccccc3)c(-c3ccccc3)n2Cc2ccco2)c1=N	-3.17%

SMILES	activity change (ATP luminescence)
O=c1c2c3c(sc2n(CCN2CCCCC2)c(=O)n1Cc1ccco1)CCCCC3	6.86%
Cc1cc(C(=O)c2ccc3ccccc3c2)c(C)o1	-10.2%
C=CCc1c(C)nc(C)nc1N/N=C/c1ccc(N(C)C)cc1	-12.8%
Cc1cc(N2CCOCC2)nc(N)n1	-46.7%
COc1ccccc1NCC(=O)N1CCN(S(=O)(=O)c2ccccc2)CC1	4.48%
Cc1ccc(NC(=O)C(C)Sc2nnc(C)n2C2CC2)cc1S(=O)(=O)N1CCOCC1 (stereo not drawn)	-21.9%
CNc1nc(N)c([N+](=O)[O-])c(Nc2cccc(F)c2)n1	-4.52%
Cc1cccc(CNc2ccc(S(=O)(=O)N3CCCCC3)cc2)c1	8.31%
O=C(N/N=C/c1cccnc1)c1ccccc1NS(=O)(=O)c1cccs1	-14.6%
O=C(c1cccc(Cl)c1)c1nn(-c2ccccc2)c(=O)cc1C(F)(F)F	9.76%
O=[N+]([O-])/C=C/c1cn(Cc2ccc(F)cc2)c2ccccc12	7.17%
Cc1csc2nc(NC(=O)c3ccccc3)sc(=O)c12	-14%
CCOc1ccc(N(C)S(=O)(=O)c2ccc(C)c(C(=O)OCC(=O)c3c[nH]c4ccccc34)c2)cc1	-33.9%
Cc1cc(C)c(OCC(O)CNC(C)(C)C)c(C)c1 (stereo not drawn)	-15.4%
OC(CNC1CCCCC1)COCCOc1ccc(Br)cc1 (stereo not drawn)	20.5%
CC(C)(C)OC(=O)N1CCC(CNC(=O)c2cccs2)CC1	3.81%
COc1ccc(-c2ccnc(SCC(=O)N3CCN(c4ccccc4)CC3)n2)cc1	8.24%
O=C(NCc1nc2ccccc2[nH]1)C1=C[C@@H](C2CCCCC2)C[C@@H](OCc2ccc(CO)cc2)O1	74.8%
CCCOC(=O)/C(C(N)=NCc1ccccc1)=C(\O)OCCC	8.11%
CCOC(=O)C1=C(CCc2ccccc2)NC(=O)NC1c1ccc2ccccc2c1 (stereo not drawn)	3.88%
c1cc(-c2noc(CC3CCCCC3)n2)ccn1	-5.37%
COc1ccccc1/C=N/OCc1cc(C(C)=O)ccc1OC	-1.8%
